Measured values: PubChem BioAssay
Active and inactive are the calls of the source. Unless noted, how the calls were made is not given here.

What was measured:
[1] = HepG2 liver cancer cell viability effects, profiling panel, resazurin fluorescence, 24 h, PK04 Diversity Set (AID 1172); conditions: higher = more signal
[2] = basal S. cerevisiae growth modulation, no modifier, primary screen, OD600, strain BY4716, 24 h, basal condition (AID 1173); conditions: OD600, 24 h, higher = more signal, called active from +8 up or from −8 down
[3] = MM1S myeloma cell viability, profiling panel, resazurin fluorescence, basal, 24 h, PK04 Diversity Set (AID 1174); conditions: higher = more signal, called active from +8 up or from −8 down;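 further: MM1S multiple myeloma cell line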
[4] = biological target: Dihydroorotate dehydrogenase (quinone), mitochondrial (Plasmodium falciparum (isolate 3D7)) (UniProt Q08210); experiment: PfDHODH enzyme inhibitors, primary screen, biochemical, C-terminal His tag, absorbance 600 nm (AID 1175); conditions: DCIP absorbance 600 nm, higher = more signal, called active from +8 up or from −8 down;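 further: recombinant parasite enzyme with a five histidine tag at its C terminus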
Sequence of Dihydroorotate dehydrogenase (quinone), mitochondrial (Plasmodium falciparum (isolate 3D7)) (Q08210 whole entry, looked up): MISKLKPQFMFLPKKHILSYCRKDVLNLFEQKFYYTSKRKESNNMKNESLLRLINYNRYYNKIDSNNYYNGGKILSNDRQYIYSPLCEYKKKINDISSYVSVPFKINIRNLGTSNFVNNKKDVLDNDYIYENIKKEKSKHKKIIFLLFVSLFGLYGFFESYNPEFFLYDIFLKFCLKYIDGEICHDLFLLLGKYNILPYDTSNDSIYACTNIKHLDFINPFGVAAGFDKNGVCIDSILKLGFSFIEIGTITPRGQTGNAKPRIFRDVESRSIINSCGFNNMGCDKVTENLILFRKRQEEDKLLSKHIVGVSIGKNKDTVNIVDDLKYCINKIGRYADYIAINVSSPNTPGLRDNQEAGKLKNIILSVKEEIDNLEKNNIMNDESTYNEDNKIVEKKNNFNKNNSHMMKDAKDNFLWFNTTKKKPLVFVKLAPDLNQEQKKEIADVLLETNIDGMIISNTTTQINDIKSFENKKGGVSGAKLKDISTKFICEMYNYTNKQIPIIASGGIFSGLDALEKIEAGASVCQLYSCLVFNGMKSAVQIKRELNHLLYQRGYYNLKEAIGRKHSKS

[5] = P. aeruginosa biofilm formation inhibitors, primary screen, strain PAO1, LB-PBS medium, absorbance 600 nm (AID 1176); conditions: P. aeruginosa PAO1 growth/biofilm, A600, 12 h; higher = more signal
[6] = S. cerevisiae RM11-1a growth modifiers, primary screen, strain RM11-1a, OD600, basal, 24 h (AID 1177); conditions: OD600, 24 h, higher = more signal, called active from +8 up or from −8 down;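 further: cultures grown under basal conditions with no added stressor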
[7] = E. coli acrAB mutant growth effects, primary screen, E. coli filamentation inducers, strain DRC39, OD650, 24 h (AID 1178); conditions: higher = more signal, called active from +8 up or from −8 down;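 further: growth measured as culture turbidity by optical density at 650 nm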
[8] = E. coli acrAB mutant growth effects, primary screen, E. coli filamentation inducers, strain DRC39, OD650, 48 h (AID 1179);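 further: screen aims at cell division blockers that make cells filament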; conditions: E. coli DRC39 delta-acrAB growth, higher = more signal, called active from +8 up or from −8 down
[9] = RPMI8226 myeloma cell viability, profiling panel, resazurin fluorescence, basal, 24 h, PK04 Diversity Set (AID 1180); conditions: higher = more signal;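 further: RPMI8826 multiple myeloma cell line at 5000 cells per well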
[10] = biological target: E3 ubiquitin-protein ligase XIAP (Homo sapiens) (UniProt P98170); experiment: XIAP binders, primary screen, biophysical, small-molecule microarray, fluorescence 635 nm (AID 1181); conditions: small-molecule microarray binding, higher = more signal;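 further: score merges 667 nm emission and signal to noise over triplicate slides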
Sequence of E3 ubiquitin-protein ligase XIAP (Homo sapiens) (P98170 whole entry, looked up): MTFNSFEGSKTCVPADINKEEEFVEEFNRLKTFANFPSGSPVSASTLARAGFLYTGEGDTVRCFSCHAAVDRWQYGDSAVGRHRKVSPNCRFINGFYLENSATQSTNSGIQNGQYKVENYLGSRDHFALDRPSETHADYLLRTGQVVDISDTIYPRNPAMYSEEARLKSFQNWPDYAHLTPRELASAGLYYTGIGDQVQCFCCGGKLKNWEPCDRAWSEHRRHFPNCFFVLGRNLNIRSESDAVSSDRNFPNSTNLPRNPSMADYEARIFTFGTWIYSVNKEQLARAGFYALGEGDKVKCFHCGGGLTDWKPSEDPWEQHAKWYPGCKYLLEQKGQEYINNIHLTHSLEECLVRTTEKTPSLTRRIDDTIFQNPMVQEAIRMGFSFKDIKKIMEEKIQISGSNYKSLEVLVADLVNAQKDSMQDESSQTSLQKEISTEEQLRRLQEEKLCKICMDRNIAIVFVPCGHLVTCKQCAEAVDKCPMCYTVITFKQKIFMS

[11] = test system: XIP peptide (Xip251-270) binding; experiment: small-molecule binders of XIP peptide, primary screen, biochemical, small-molecule microarray, fluorescence 635/667 nm, 0.1 µg/mL protein (AID 1182); conditions: fluorescent protein binding, 635 nm, higher = more signal, called active from +8 up or from −8 down
[12] = test system: XIP peptide (Xip251-270); experiment: small-molecule binders of XIP peptide, primary screen, biochemical, small-molecule microarray, fluorescence 635/667 nm, 0.5 µg/mL protein (AID 1183); conditions: small-molecule microarray binding, fluorescence 635 nm; higher = more signal
[13] = Plasmodium falciparum growth inhibition, primary screen, strain 3D7, DAPI fluorescence, 100 nL (AID 1184);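 further: parasites grown inside human red blood cells in medium with human serum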; conditions: P. falciparum 3D7 growth, 3 d, higher = more signal
[14] = biological target: Homeobox protein Hox-A13 (Mus musculus) (UniProt Q62424); experiment: inhibitors of HoxA13-DNA binding, primary screen, biochemical, fluorescence polarization, labeled oligonucleotide (AID 1185); conditions: 15 min, higher = more signal, called active from +8 up or from −8 down
Sequence of Homeobox protein Hox-A13 (Mus musculus) (Q62424 whole entry, looked up): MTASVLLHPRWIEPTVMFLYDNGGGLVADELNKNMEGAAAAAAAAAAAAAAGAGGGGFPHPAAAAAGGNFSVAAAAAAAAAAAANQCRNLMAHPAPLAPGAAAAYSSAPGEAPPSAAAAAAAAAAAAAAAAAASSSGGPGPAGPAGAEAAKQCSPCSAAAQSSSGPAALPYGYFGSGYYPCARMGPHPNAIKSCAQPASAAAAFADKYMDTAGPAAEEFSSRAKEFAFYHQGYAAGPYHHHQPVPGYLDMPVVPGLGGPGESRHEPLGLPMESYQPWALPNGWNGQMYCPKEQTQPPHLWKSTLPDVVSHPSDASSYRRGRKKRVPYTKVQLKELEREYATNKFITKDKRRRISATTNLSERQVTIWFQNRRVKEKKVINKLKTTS

[15] = inhibitors of hydroxyurea-induced Chk1 phosphorylation, primary screen, imaging, HeLa, phospho-Chk1 antibody, percent positive cells (AID 1186); conditions: hydroxyurea-induced phospho-Chk1 immunofluorescence imaging, higher = more signal
[16] = inhibitors of hydroxyurea-induced Chk1 phosphorylation, primary screen, imaging, HeLa, phospho-Chk1 nuclear intensity (AID 1187); conditions: hydroxyurea-induced phospho-Chk1 immunofluorescence imaging, higher = more signal

| Structure (SMILES) | z-score [1] | z-score [2] | z-score [3] | composite z-score [4] | z-score [5] | z-score [6] | z-score [7] | z-score [8] | z-score [9] | composite z-score [10] | composite z-score [11] | composite z-score [12] | z-score [13] | z-score [14] | z-score [15] | z-score [16] |
| --- | --- | --- | --- | --- | --- | --- | --- | --- | --- | --- | --- | --- | --- | --- | --- | --- |
| C[N+](C)(C)CCCC[C@@H]1NC(=O)[C@H]2C[C@@H](C(=O)NCCCCCCNC(=O)CS)[C@@H](c3cccc(OCCO)c3)N2C1=O | -0.191 | 0.578 (inactive) | -0.0499 (inactive) | 0.459 (inactive) | -0.0896 (inactive) | 0.293 (inactive) | 0.474 (inactive) | 0.645 (inactive) | -0.442 | -0.227 | 0.173 (inactive) | 0.487 | -0.135 | -1.87 (inactive) | 0.964 (inactive) | 1.2 (inactive) |
| O=C1C[C@@](C(=O)NCCN2CCOCC2)(c2ccc([N+](=O)[O-])cc2)[C@@H](c2ccc(CO)cc2)N1CC12CC3CC(CC(C3)C1)C2 | -2.48 | -11.2 (active) | -3.17 (inactive) | -0.601 (inactive) | 0.733 (inactive) | 1.77 (inactive) | -0.924 (inactive) | -1.66 (inactive) | -3.82 | -0.182 | 1.28 (inactive) | 0.795 | -1.29 | -4.58 (inactive) | -0.489 (inactive) | -0.649 (inactive) |
| O=C1[C@@]23C=C(Br)[C@H](C[C@@H]2CCOC3)[C@@]12CO2 | 0.165 | -1.85 (inactive) | 0.0335 (inactive) | -0.0887 (inactive) | 0.261 (inactive) | -0.0503 (inactive) | 0.297 (inactive) | 0.319 (inactive) | 0.428 | 0.188 | 0.792 (inactive) | -0.377 | 1.37 | 0.0303 (inactive) | -0.259 (inactive) | -0.561 (inactive) |
| CCCCCN1CC=CC23O[C@@H]4/C=C\CCC(C)OC(=O)C4[C@H]2C(=O)N(C(C)CO)[C@@H]3C1=O (some centres undefined) | 0.194 | 0.142 (inactive) | -0.139 (inactive) | 0.005 (inactive) | -0.0153 (inactive) | 0.449 (inactive) | 0.866 (inactive) | 0.657 (inactive) | 1.07 | -0.127 | 0.176 (inactive) | 0.0664 | -0.107 | -4.77 (inactive) | -0.808 (inactive) | -0.732 (inactive) |
